HP1b binding inh – blocks HP1-beta chromodomain binding to methylated histone tails | P83916 | AlphaScreen HP1-beta / biotin-H3K9me3 peptide binding | Potency, µM (series often up to 114 µM), for the others: at the highest dose activity change, negative = inhibition, actives largely listed as inhibitors | 0.56% of 390,000 active | AID 540317; also: potency is read from the fitted curve at half-maximal effect; nearly all actives have a fitted effect of over 70% in size
Target sequence (P83916 whole entry, looked up): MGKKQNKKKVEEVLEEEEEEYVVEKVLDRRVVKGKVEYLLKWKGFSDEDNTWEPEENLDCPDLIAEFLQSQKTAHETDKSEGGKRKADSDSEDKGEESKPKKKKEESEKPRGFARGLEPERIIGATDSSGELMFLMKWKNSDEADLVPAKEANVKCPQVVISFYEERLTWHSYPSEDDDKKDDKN
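Compound inhibition of the preformed complex between 50 nM HP1-beta and 50 nM biotinylated H3K9me3 peptide was read by AlphaScreen. Buffer was PBS pH 7.4 with 0.01% Tween-20. Incubations ran 30 min at room temperature, with 10 ug/mL donor/acceptor beads.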
PI5P4K alpha inh – blocks human PI5P4K alpha kinase activity | P48426 | PI5P4Kalpha enzyme, ADP-Glo luminescence, 60 min; active compounds read low | max response, % | 1.2% of 330,000 active | AID 652105; active = max response of -50% or lower; inconclusive = between -30% and -50%; inactive = -30% or higher; also: value at the top dose of about 77 µM; % is scaled to controls: 0 for no effect and ±100 for the full control effect
Target sequence (P48426 whole entry, looked up): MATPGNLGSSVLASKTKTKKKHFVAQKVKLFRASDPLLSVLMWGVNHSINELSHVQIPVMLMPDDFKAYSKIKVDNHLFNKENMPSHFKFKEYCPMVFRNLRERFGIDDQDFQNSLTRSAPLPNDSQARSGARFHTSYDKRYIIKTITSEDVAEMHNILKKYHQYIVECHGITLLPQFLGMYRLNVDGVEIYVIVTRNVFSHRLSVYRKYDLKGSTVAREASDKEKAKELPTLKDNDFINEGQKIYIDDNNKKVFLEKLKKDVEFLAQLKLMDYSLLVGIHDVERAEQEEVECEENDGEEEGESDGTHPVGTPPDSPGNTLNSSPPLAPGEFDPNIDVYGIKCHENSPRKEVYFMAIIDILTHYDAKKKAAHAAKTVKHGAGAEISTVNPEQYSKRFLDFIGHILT
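Single end-point luminescence (ADP-Glo) quantified ADP from PI5P4Kalpha turnover; ATP 5 microM final, 1 h at RT, 0.1% CHAPS and 0.28 mM EGTA in HEPES pH 7.4.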
BAZ2B block – BAZ2B (human) inhibition; Q9UIF8; AlphaScreen BAZ2B-H3K14Ac peptide displacement; Potency, µM (series often up to 114 µM), for the others: at the highest dose activity change, negative = inhibition, usual class: inhibitors; 4.4% of 360,000 active; AID 504333; also: potency is read from the fitted curve at half-maximal effect; % is scaled to controls: 0 for no effect and ±100 for the full control effect; nearly all actives have a fitted effect of over 60% in size
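AlphaScreen displacement: compounds (up to 110uM) incubated 30 min at room temperature with a preformed 50 nM BAZ2B/50 nM biotinylated H3K14Ac peptide complex in PBS pH 7.4 with Tween-20. Donor and acceptor beads at 10 ug/mL final added, 20 min light-protected before reading.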
JMJD2A Tudor – JMJD2A Tudor domain (human) inhibition; AlphaScreen JMJD2A-Tudor / H3K4me3 peptide binding; Potency, µM (highest dose often 114 µM), for inactives: at the highest dose activity change, negative = inhibition, most hits filed as inhibitors; 4.4% of 390,000 active; AID 504339; also: potency is read from the fitted curve at half-maximal effect; % is scaled to controls: 0 for no effect and ±100 for the full control effect; nearly all actives have a fitted effect of over 50% in size
PLK1 PBD inh – inhibitors of human PLK1 polo-box domain binding | P53350 | Plk1 PBD binding of FITC phosphopeptide, fluorescence polarization | Potency, µM, for inactives: max response, negative = inhibition, hits mostly inhibitors | 2.8% of 360,000 active | AID 720504; also: potency is read from the fitted curve at half-maximal effect; series mostly up to about 57 µM; % is scaled to controls: 0 for no effect and ±100 for the full control effect; nearly all actives have a fitted effect of over 65% in size
G9a inh – G9a (human) methyltransferase inhibition; 8.8% of 350,000 active; Q96KQ7; AID 504332; Potency, µM (titrated, usually from 102 µM), for the others: at the top dose activity, negative = inhibition, hits mostly inhibitors; G9a H3K9 monomethylation, AlphaScreen, 2 h; also: potency is read from the fitted curve at half-maximal effect; % is scaled to controls: 0 for no effect and ±100 for the full control effect; nearly all actives have a fitted effect of over 75% in size
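Readings reflect AlphaScreen signal from monomethyl-H3K9 antibody detection. HMT at 20 nM; substrate b-H3K9 500 nM; cofactor SAM 20 uM; 2 h RT reaction; compounds tested as titrations in qHTS with 15 min preincubation.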
The depositor's hits bear a star; ? = inconclusive; . = no result shown; [ ] = another dose, or the depositor's remark. Shown are actives, neighbours in structure and some others; about 12% of the full set was active somewhere. Unless noted, calls follow the shape of the dose curve; as a rule, active = well fitted curve in the direction sought with a large enough effect; inconclusive = small, poorly fitted or top-dose-only effect, or another doubt; inactive = no such curve, though single readings can be large; an effect the other way counts as inactive or inconclusive.

SMILES | HP1b binding inh | PI5P4K alpha inh | BAZ2B block | JMJD2A Tudor | PLK1 PBD inh | G9a inh
O=S(=O)(c1cccc2cccnc12)N1CCCCC1 | 17.4% | -5.1 | -0.4% | -4.8% | 3.9% | .
CC(C)c1nn2c(=O)cc(COC(=O)c3ccccc3NC(=O)c3cccc(Cl)c3)nc2s1 | 26.6% | . | -2.2% | 5.0% | . | 13.6%[59 µM]
Oc1ccc(Br)cc1-c1cc(-c2ccccc2Cl)[nH]n1 | 9.3% | 8.7 | 0.5% | -22.1%[11.4 µM] | 23.8µM* | 24.2%[59 µM]
CCc1nc2ccc(C(=O)NCCC(C)C)cn2c1N(C)Cc1ccc(OC)cc1 | . | -1.7 | . | . | -2.0% | .
CC(=O)Nc1ccc(S(=O)(=O)Nc2cccc(-c3cn4c(n3)SCC4)c2)cc1 | 23.4% | -0.5 | . | -29.6% | -19.7% | ?
COc1cc(CNCc2cc(OC)ccc2OC)cc(OC)c1 | ? | 0.8 | ? | 28.2µM* | 7.5% | 25.1µM*
Cc1ccccc1NC(=S)/C(=C(\[O-])c1ccc(C)c([N+](=O)[O-])c1)[n+]1ccccc1 | -11.9% | 1.4 | ? | -35.3% | -9.6% | ?
O=Cc1cccn1-c1ccccc1 | 17.8% | -6.1 | -2.9% | -16.3% | -4.6% | 0.1%[59 µM]
Cc1ccccc1CN1C2=NCCCN2c2ccccc21 | 8.5% | . | 29.4% | -0.7% | -4.8% | ?
COC(=O)c1ccc(CN2C(=O)c3ccccc3C2=O)o1 | 18.8% | 0.0 | 11.1% | -1.4% | 0.9% | 19.5%[59 µM]
O=C(Cn1cncn1)N/N=C/c1cc([N+](=O)[O-])ccc1O | 35.3% | 3.8 | 22.4µM* | 25.1µM* | -5.6% | 20.2%[59 µM]
O=C(O)c1ccc2c(c1)C(=O)N([C@H](Cc1c[nH]c3ccccc13)C(=O)O)C2=O | . | . | -5.9% | -24.8% | . | 0.4%[12.7 µM]
COc1ccccc1-c1noc(-c2cccnc2)n1 | 58.9% | 1.4 | 1.2% | -16.8%[57.1 µM] | -13.1% | 22.7%[59 µM]
NC(=O)CSc1nnc2ccc(-c3ccc(F)cc3)nn12 | 13.8% | -1.6 | -22.3% | -24.3%[11.4 µM] | 15µM* | -14.2%
CC1=C(C(=O)O)N2C(=O)[C@@H](NC(=O)[C@@H](N)c3ccc(O)cc3)[C@@H]2SC1 | . | . | . | . | . | 7.8%[21.5 µM]
COc1ccc(-c2nc(S(=O)(=O)c3ccc(Cl)cc3)c(N3CCCCCC3)o2)cc1 | -20.4% | . | -33.5% | 56.2µM* | . | 20µM*
CC1C(=O)N(C)C(=O)c2nc[nH]c21 (stereo not given) | . | . | . | . | . | 14.9%[12.7 µM]
CCC1CCCCN1S(=O)(=O)c1ccc(NC(=O)c2cc(=O)c3c(C)cc(C)cc3o2)cc1 (stereo not given) | 19.9% | . | -2.5% | -9.0% | . | 6.1%[59 µM]
CCn1c(=O)n(CC)c2cc(N3CCCC3)c(NC(=O)Nc3cc(C)cc(C)c3)cc21 | 43.2% | . | -5.0% | -10.0% | . | 3.0%[59 µM]
C/C(=N\NC(=O)c1ccccc1-n1cccc1)c1ccccn1 | . | 8.0 | . | . | -5.9% | .
CC1=NN(c2ccccc2)C(=O)C1C=Nc1ccccc1O (stereo not given) | 18.4% | 1.7 | -23.1% | -28.2% | -4.4% | -0.8%
O=C(O)c1c[nH]ccc1=O | -31.9% | . | ? | 7.08µM* | -7.5% | ?
CCCCn1c(=O)c2ccccc2n2c(=S)[nH]nc12 | -19.3% | -17.9 | ? | 3.55µM* | 26.7µM* | 1.26µM*
COc1ccccc1Nc1n[nH]c(=S)s1 | 22.4µM* | -78.1* | 20µM* | 3.98µM* | 21.2µM* | 1.26µM*
Cc1nc(-c2ccc(S(=O)(=O)Nc3ccc(C)c(C)c3)s2)cs1 | . | . | . | -17.0% | . | .
SMILES | HP1b binding inh | PI5P4K alpha inh | BAZ2B block | JMJD2A Tudor | PLK1 PBD inh | G9a inh
O=c1[nH]c2ccccc2c(O)c1SCCO | 7.2% | -1.9 | 50.1µM* | 22.4µM* | -6.4% | .
CCOC(=O)c1cc(OC(=O)c2cc(OC)cc(OC)c2)n(-c2ccccc2)n1 | 18.4% | . | -1.2%[57.1 µM] | -14.8% | . | 3.3%[59 µM]
CN(CC(=O)NCCc1ccc(S(N)(=O)=O)cc1)Cc1c(F)cccc1Cl | 19.9% | -10.3 | 21.9% | -3.2% | 2.5% | 50.1µM*
Clc1ccc(Cl)c(-c2nn3c(COc4ccccc4)nnc3s2)c1 | ? | . | 5.4% | ? | 5.32µM* | 1.78µM*
COc1ccc(C(=O)N2CCC3(CCCN(C)C3)CC2)cc1 | . | . | . | . | . | 2.8%[12.7 µM]
C=C[C@]1(C)C=C2CCC3[C@](C)(CCC[C@@]3(C)C(=O)O)C2CC1 (stereo not given in full) | 14.0% | -2.9 | -9.8% | ? | 23.8µM* | 4.2%[12.7 µM]
COc1ccc(Cc2nnc(N)s2)cc1OC | -19.6% | . | -0.6% | -16.2% | ? | 7.94µM*
O=C(CCN1C(=O)c2ccc([N+](=O)[O-])cc2C1=O)Nc1nccs1 | 51.2% | -4.4 | -0.9% | -6.0%[11.4 µM] | -19.5% | 6.5%
COc1ccc(Cc2c(-c3ccc(Cl)cc3)nc3c(C)cc(Br)cn23)c(C)c1 | . | -0.6 | . | . | -4.0% | .
COc1ccc(C=C2SC(=S)NC2=O)cc1 | 7.1% | -86.4* | . | -18.5% | -21.5% | .
O=C1[C@H]2[C@@H](C(=O)N1c1cccc3ccccc13)C1(C(=O)c3ccccc3C1=O)N1CCC[C@@H]21 | 6.5% | 4.4 | ? | -9.5% | -3.3% | 39.8µM*
Cc1ccc(C(=O)OCc2nnc(-c3ccccc3)o2)o1 | -15.4% | -10.9 | -2.7% | 89.1µM* | ? | -41.5%[0.0925 µM]
Cn1c(=S)c2[nH]c(SCCN)nc2n(C)c1=O | -14.2% | -16.5 | . | 1.12µM* | 26.7µM* | .
CN=C1SC(CC(=O)Nc2c(C)cccc2C)C(=O)N1/N=C/c1cccs1 (stereo not given) | 22.1% | 1.5 | -0.6% | -24.5% | 1.8% | -10.4%[59 µM]
C=CCOc1ccccc1CNc1ccc2c(c1)OCCO2 | ? | -24.9 | 70.8µM* | 50.1µM* | ? | 8.91µM*
